Key:
Conditions in all cases: concentration: 1 μM, replicates: in singlicate; n = 1
SGK2 = test system: SGK2
SGK3 = test system: SGK3
SGK = test system: SGK
SIK2 = test system: SIK2
SIK = test system: SIK
SLK = test system: SLK
SNARK = test system: T1, SNARK
T1 construct: gene NUAK2

SNRK = test system: SNRK
SRC = test system: SRC
SRMS = test system: SRMS
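Note: KINOMEscan kinase panel screen.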

Question: What does the source list for CCS(=O)(=O)c1ccc(OC)c(Nc2ncc(-c3ccc(F)cc3)o2)c1.Cl [GW591947]?
Answer: %Inh (SGK2): 2%; %Inh (SGK3): 0%; %Inh (SGK): 0%; %Inh (SIK2): 0%; %Inh (SIK): 2%; %Inh (SLK): 6%; %Inh (SNARK): 0%; %Inh (SNRK): 0%; %Inh (SRC): 0%; %Inh (SRMS): 0%

Question: COc1cccc(-n2cnc3c(N)ncnc32)c1 [SKF-97416] was tested. Which “%Inh” value (SGK2) did it give?
Answer: 8%

Question: What about the “%Inh” value (SGK3) of the same compound?
Answer: 0%

Question: What about the “%Inh” value (SGK) of the same compound?
Answer: 44%

Question: And the “%Inh” value (SIK2)?
Answer: 0%

Question: What about the “%Inh” value (SIK) of the same compound?
Answer: 0%

Question: What about the “%Inh” value (SLK) of the same compound?
Answer: 2%

Question: What about the “%Inh” value (SNARK) of the same compound?
Answer: 5%

Question: What about the “%Inh” value (SNRK) of the same compound?
Answer: 20%

Question: And the “%Inh” value (SRC)?
Answer: 13%

Question: What about the “%Inh” value (SRMS) of the same compound?
Answer: 22%

Question: O=C(Nc1ccc2c(c1)OCO2)NC1CCN(c2ccnc(NCc3ccc(F)cc3)n2)CC1 [GSK1379859] was tested. Which “%Inh” value (SGK2) did it give?
Answer: 0%

Question: What about the “%Inh” value (SGK3) of the same compound?
Answer: 0%

Question: What about the “%Inh” value (SGK) of the same compound?
Answer: 0%

Question: What about the “%Inh” value (SIK2) of the same compound?
Answer: 0%

Question: What about the “%Inh” value (SIK) of the same compound?
Answer: 0%

Question: What about the “%Inh” value (SLK) of the same compound?
Answer: 12%

Question: What about the “%Inh” value (SNARK) of the same compound?
Answer: 0%

Question: What about the “%Inh” value (SNRK) of the same compound?
Answer: 0%

Question: What about the “%Inh” value (SRC) of the same compound?
Answer: 17%

Question: And the “%Inh” value (SRMS)?
Answer: 0%

Question: With CCCNC(=O)Nc1ccc(Oc2ncnc3ccn(C)c23)cc1 as the compound, how does the “%Inh” value (SGK2) read?
Answer: 13%

Question: What about the “%Inh” value (SGK3) of the same compound?
Answer: 0%

Question: And the “%Inh” value (SGK)?
Answer: 1%

Question: And the “%Inh” value (SIK2)?
Answer: 0%

Question: What about the “%Inh” value (SIK) of the same compound?
Answer: 23%

Question: And the “%Inh” value (SLK)?
Answer: 0%

Question: And the “%Inh” value (SNARK)?
Answer: 0%

Question: And the “%Inh” value (SNRK)?
Answer: 0%

Question: What about the “%Inh” value (SRC) of the same compound?
Answer: 0%

Question: What about the “%Inh” value (SRMS) of the same compound?
Answer: 0%

Question: O=C(NCCNc1ccnc(Nc2ccc(F)cc2)n1)Nc1ccc2c(c1)OCO2 [GSK1379882] was tested. Which “%Inh” value (SGK2) did it give?
Answer: 13%

Question: And the “%Inh” value (SGK3)?
Answer: 7%

Question: And the “%Inh” value (SGK)?
Answer: 12%

Question: What about the “%Inh” value (SIK2) of the same compound?
Answer: 0%

Question: And the “%Inh” value (SIK)?
Answer: 0%

Question: And the “%Inh” value (SLK)?
Answer: 0%

Question: And the “%Inh” value (SNARK)?
Answer: 1%

Question: And the “%Inh” value (SNRK)?
Answer: 0%

Question: And the “%Inh” value (SRC)?
Answer: 0%

Question: What about the “%Inh” value (SRMS) of the same compound?
Answer: 0%

Question: Which “%Inh” value (SGK2) does the source give for Cc1cc(Nc2nc(-c3cccc(C)n3)nc3ccccc23)ccn1 [GW872411] here?
Answer: 0%

Question: And the “%Inh” value (SGK3)?
Answer: 0%

Question: And the “%Inh” value (SGK)?
Answer: 0%

Question: And the “%Inh” value (SIK2)?
Answer: 23%

Question: And the “%Inh” value (SIK)?
Answer: 0%

Question: What about the “%Inh” value (SLK) of the same compound?
Answer: 0%

Question: What about the “%Inh” value (SNARK) of the same compound?
Answer: 0%

Question: What about the “%Inh” value (SNRK) of the same compound?
Answer: 0%

Question: And the “%Inh” value (SRC)?
Answer: 0%

Question: What about the “%Inh” value (SRMS) of the same compound?
Answer: 13%

Question: With COc1cccc(C2=C(Nc3cccc(C(=O)O)c3)C(=O)NC2=O)c1 [SB-390770] as the compound, how does the “%Inh” value (SGK2) read?
Answer: 11%

Question: And the “%Inh” value (SGK3)?
Answer: 48%

Question: What about the “%Inh” value (SGK) of the same compound?
Answer: 8%

Question: What about the “%Inh” value (SIK2) of the same compound?
Answer: 7%

Question: What about the “%Inh” value (SIK) of the same compound?
Answer: 10%

Question: And the “%Inh” value (SLK)?
Answer: 35%

Question: And the “%Inh” value (SNARK)?
Answer: 72%

Question: And the “%Inh” value (SNRK)?
Answer: 0%

Question: And the “%Inh” value (SRC)?
Answer: 0%

Question: And the “%Inh” value (SRMS)?
Answer: 0%

Question: Which results are given for COc1cc2ncn(-c3cc(OCc4ccncc4)c(C(N)=O)s3)c2cc1OC [GSK336313]?
Answer: %Inh (SGK2): 0%; %Inh (SGK3): 3%; %Inh (SGK): 0%; %Inh (SIK2): 0%; %Inh (SIK): 0%; %Inh (SLK): 43%; %Inh (SNARK): 4%; %Inh (SNRK): 0%; %Inh (SRC): 0%; %Inh (SRMS): 0%

Question: For COc1cc(Nc2ccnc3ccc(C(F)(F)F)cc23)cc(OC)c1OC [GW577382], which “%Inh” value (SGK2) is on record?
Answer: 0%

Question: What about the “%Inh” value (SGK3) of the same compound?
Answer: 0%

Question: What about the “%Inh” value (SGK) of the same compound?
Answer: 10%

Question: And the “%Inh” value (SIK2)?
Answer: 25%

Question: What about the “%Inh” value (SIK) of the same compound?
Answer: 31%

Question: What about the “%Inh” value (SLK) of the same compound?
Answer: 24%

Question: And the “%Inh” value (SNARK)?
Answer: 0%

Question: What about the “%Inh” value (SNRK) of the same compound?
Answer: 0%

Question: And the “%Inh” value (SRC)?
Answer: 36%

Question: What about the “%Inh” value (SRMS) of the same compound?
Answer: 0%

Question: Which results are given for CCn1c(-c2ccoc2)nc2cnccc21 [SB-733887]?
Answer: %Inh (SGK2): 5%; %Inh (SGK3): 4%; %Inh (SGK): 12%; %Inh (SIK2): 0%; %Inh (SIK): 0%; %Inh (SLK): 25%; %Inh (SNARK): 0%; %Inh (SNRK): 0%; %Inh (SRC): 0%; %Inh (SRMS): 0%

Question: Cc1cccc(-c2cc(-c3c[nH]nc3-c3ccccn3)ccn2)c1 [GW679395] was tested. Which “%Inh” value (SGK2) did it give?
Answer: 6%

Question: And the “%Inh” value (SGK3)?
Answer: 0%

Question: What about the “%Inh” value (SGK) of the same compound?
Answer: 0%

Question: And the “%Inh” value (SIK2)?
Answer: 0%

Question: And the “%Inh” value (SIK)?
Answer: 0%

Question: What about the “%Inh” value (SLK) of the same compound?
Answer: 0%

Question: What about the “%Inh” value (SNARK) of the same compound?
Answer: 0%

Question: What about the “%Inh” value (SNRK) of the same compound?
Answer: 0%

Question: And the “%Inh” value (SRC)?
Answer: 53%

Question: And the “%Inh” value (SRMS)?
Answer: 0%

Question: Which “%Inh” value (SGK2) does the source give for COc1cc2nccc(Nc3ccc(OCc4ccc(NC(C)=O)cc4)cc3)c2cc1OC.Cl [GW440135] here?
Answer: 0%

Question: And the “%Inh” value (SGK3)?
Answer: 0%

Question: What about the “%Inh” value (SGK) of the same compound?
Answer: 2%

Question: What about the “%Inh” value (SIK2) of the same compound?
Answer: 4%

Question: What about the “%Inh” value (SIK) of the same compound?
Answer: 0%

Question: What about the “%Inh” value (SLK) of the same compound?
Answer: 3%

Question: What about the “%Inh” value (SNARK) of the same compound?
Answer: 0%

Question: And the “%Inh” value (SNRK)?
Answer: 0%

Question: And the “%Inh” value (SRC)?
Answer: 14%

Question: And the “%Inh” value (SRMS)?
Answer: 20%

Question: What does the source list for Cc1nc(N(C)[C@H]2CN(C(=O)CC#N)CC[C@H]2C)c2cc[nH]c2n1?
Answer: %Inh (SGK2): 7%; %Inh (SGK3): 0%; %Inh (SGK): 25%; %Inh (SIK2): 0%; %Inh (SIK): 6%; %Inh (SLK): 1%; %Inh (SNARK): 1%; %Inh (SNRK): 0%; %Inh (SRC): 11%; %Inh (SRMS): 2%

Question: What does the source list for Nc1nccc2scc(-c3ccc4c(c3)CCN4C(=O)Cc3ccccc3)c12 [GSK2576924]?
Answer: %Inh (SGK2): 0%; %Inh (SGK3): 16%; %Inh (SGK): 0%; %Inh (SIK2): 4%; %Inh (SIK): 0%; %Inh (SLK): 14%; %Inh (SNARK): 16%; %Inh (SNRK): 3%; %Inh (SRC): 2%; %Inh (SRMS): 10%

Question: Which “%Inh” value (SGK2) does the source give for Cl.c1ccc(Cn2cnc3cc(Nc4ncnc5ccccc45)ccc32)cc1 [GW272142] here?
Answer: 0%

Question: And the “%Inh” value (SGK3)?
Answer: 0%

Question: And the “%Inh” value (SGK)?
Answer: 0%

Question: And the “%Inh” value (SIK2)?
Answer: 0%

Question: And the “%Inh” value (SIK)?
Answer: 0%

Question: And the “%Inh” value (SLK)?
Answer: 20%

Question: What about the “%Inh” value (SNARK) of the same compound?
Answer: 0%

Question: What about the “%Inh” value (SNRK) of the same compound?
Answer: 0%

Question: And the “%Inh” value (SRC)?
Answer: 0%

Question: And the “%Inh” value (SRMS)?
Answer: 0%

Question: How did the “%Inh” value (SGK2) turn out when Nc1n[nH]c2nnc(-c3ccccc3)c(-c3ccccc3)c12 [GW554060] was run?
Answer: 0%

Question: What about the “%Inh” value (SGK3) of the same compound?
Answer: 1%

Question: And the “%Inh” value (SGK)?
Answer: 24%

Question: And the “%Inh” value (SIK2)?
Answer: 0%

Question: And the “%Inh” value (SIK)?
Answer: 0%

Question: What about the “%Inh” value (SLK) of the same compound?
Answer: 24%

Question: What about the “%Inh” value (SNARK) of the same compound?
Answer: 0%

Question: What about the “%Inh” value (SNRK) of the same compound?
Answer: 0%

Question: And the “%Inh” value (SRC)?
Answer: 0%

Question: And the “%Inh” value (SRMS)?
Answer: 0%

Question: Which results are given for Cl.NS(=O)(=O)c1cccc(Nc2cc(-c3ccc(F)cc3)n[nH]2)c1 [GW824645]?
Answer: %Inh (SGK2): 100%; %Inh (SGK3): 0%; %Inh (SGK): 22%; %Inh (SIK2): 3%; %Inh (SIK): 0%; %Inh (SLK): 0%; %Inh (SNARK): 0%; %Inh (SNRK): 0%; %Inh (SRC): 1%; %Inh (SRMS): 31%

Question: COc1cc(Nc2nccc(N3CCC(NC(=O)C(C)c4ccc(Cl)cc4)C3)n2)cc(OC)c1OC (stereo not drawn) [GSK1379757] was tested. Which “%Inh” value (SGK2) did it give?
Answer: 0%

Question: And the “%Inh” value (SGK3)?
Answer: 0%

Question: What about the “%Inh” value (SGK) of the same compound?
Answer: 0%

Question: What about the “%Inh” value (SIK2) of the same compound?
Answer: 0%

Question: What about the “%Inh” value (SIK) of the same compound?
Answer: 1%

Question: And the “%Inh” value (SLK)?
Answer: 1%

Question: And the “%Inh” value (SNARK)?
Answer: 19%

Question: What about the “%Inh” value (SNRK) of the same compound?
Answer: 0%

Question: What about the “%Inh” value (SRC) of the same compound?
Answer: 13%

Question: What about the “%Inh” value (SRMS) of the same compound?
Answer: 0%
